Results filed as inconclusive are left out. Active and inactive are the calls of the source. Calls come from the whole dose curve; as a rule, active = well fitted curve in the direction sought with a large enough effect; inconclusive = small, poorly fitted or top-dose-only effect, or another doubt; inactive = no such curve, though single readings can be large or run the other way.
The molecules below were run against Protein phosphatase 1D (Homo sapiens) (UniProt O15297) (assay: Rhodamine-PBP qHTS Assay for Modulators of WT P53-Induced Phosphatase 1 (WIP1) (AID 1347425; note: % of control where 0% means no effect)). Settings: recombinant WIP1, Rhodamine-PBP phosphate fluorescence, real-time; series mostly up to 57.5 µM.
Protein phosphatase 1D (Homo sapiens), sequence (O15297 whole entry, looked up): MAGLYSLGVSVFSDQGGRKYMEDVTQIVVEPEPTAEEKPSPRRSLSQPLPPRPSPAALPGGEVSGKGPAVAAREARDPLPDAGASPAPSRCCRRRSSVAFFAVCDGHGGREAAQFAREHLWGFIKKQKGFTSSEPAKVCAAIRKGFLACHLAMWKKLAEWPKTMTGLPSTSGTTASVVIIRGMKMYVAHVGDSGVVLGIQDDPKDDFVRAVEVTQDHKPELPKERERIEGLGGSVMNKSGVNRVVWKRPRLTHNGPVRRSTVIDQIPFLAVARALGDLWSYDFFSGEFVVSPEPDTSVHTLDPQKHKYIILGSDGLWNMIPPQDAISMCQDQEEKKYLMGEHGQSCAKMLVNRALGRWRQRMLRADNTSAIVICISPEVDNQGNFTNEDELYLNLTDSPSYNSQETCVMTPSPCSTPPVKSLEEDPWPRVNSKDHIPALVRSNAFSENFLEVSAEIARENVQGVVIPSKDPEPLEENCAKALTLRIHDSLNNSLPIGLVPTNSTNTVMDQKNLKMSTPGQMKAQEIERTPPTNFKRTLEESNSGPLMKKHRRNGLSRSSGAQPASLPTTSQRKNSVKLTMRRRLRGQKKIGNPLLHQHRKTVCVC
In short: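 The read-out is the change in Rhodamine-PBP fluorescence (f1 - f0, ex 525/em 598 nm) as Pi is released, read each minute for 11 min. Final reaction: 5 nM WIP1, 10 uM phosphopeptide VEPPL-pS-QETFS, 10 uM Rh-PBP, 50 mM Tris-HCl pH 7.5, 30 mM MgCl2. Compound was preincubated with enzyme for 1 hour at room temperature.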

| Structure (SMILES) | outcome | activity change, negative = inhibition |
| --- | --- | --- |
| Cc1coc2ccccc2c1=O | inactive |  |
| CN1Cc2cc(C(=O)N3CCC(C4CCNCC4)CC3)ccc2NC(CC(=O)O)C1=O (stereo not given) | inactive |  |
| COc1cc(/C=C/C(N)=O)cc(OC)c1OC | inactive |  |
| CNC[C@H](O)[C@@H](O)[C@H](O)[C@H](O)CO | inactive |  |
| CC1CN(c2cc3c(cc2F)c(=O)c(C(=O)O)cn3-c2ccc(F)cc2F)CCN1 (stereo not given) |  | 0.0772% [at 4.81 µM] (inactive) |
| CCCC(=O)O[C@]1(C(=O)COC(=O)CC)CC[C@H]2[C@@H]3CCC4=CC(=O)CC[C@]4(C)[C@H]3[C@@H](O)C[C@@]21C | inactive |  |
| O=C(Nc1ccc(Cl)cc1)Nc1ccc(Cl)c(Cl)c1 | inactive |  |
| COc1c(N2C[C@@H]3CCCN[C@@H]3C2)c(F)cc2c(=O)c(C(=O)O)cn(C3CC3)c12 | inactive |  |
| O=C(Oc1ccccc1)c1cccc(C(=O)Oc2ccccc2)c1 | inactive |  |
| Cc1cc(OCCOCC[N+](C)(C)Cc2ccccc2)ccc1C(C)(C)CC(C)(C)C | inactive |  |
| COCCc1ccc(OCC2CO2)cc1 (stereo not given) | inactive |  |
| Cc1ccc2c(Cl)cc(Cl)c(O)c2n1 | inactive |  |
| CCCCCCCCCCCCCCCC[n+]1ccccc1 | inactive |  |
| CC(C)NCCCC1(C(N)=O)c2ccccc2-c2ccccc21 | inactive |  |
| NS(=O)(=O)c1cc(C(=O)NN2C[C@H]3[C@H]4CCC(C4)[C@H]3C2)ccc1Cl | inactive |  |
| O=C(c1cc(O)c(O)c(O)c1)c1ccc(O)c(O)c1O | inactive |  |
| CCC1=C[C@@H]2CN(C1)Cc1c([nH]c3ccccc13)[C@@](C(=O)OC)(c1cc3c(cc1OC)N(C)[C@H]1[C@@](O)(C(=O)OC)[C@H](OC(C)=O)[C@]4(CC)C=CCN5CC[C@]31[C@@H]54)C2 | inactive |  |
| O=C(CCCl)NCCc1ccccc1 | inactive |  |

| Structure (SMILES) | outcome | activity change, negative = inhibition |
| --- | --- | --- |
| Cc1nc(N)nc(N)c1-c1ccc(Cl)c(Cl)c1 | inactive |  |
| CC(NCCC(c1ccccc1)c1ccccc1)c1ccccc1 (stereo not given) | inactive |  |
| OCCCc1ccccc1 | inactive |  |
| [O-][n+]1cccc(/C(Cl)=N/OC[C@@H](O)CN2CCCCC2)c1 | inactive |  |
| Nc1ccc(O)cc1 | inactive |  |
| O=C(OCC(O)CO)c1ccccc1Nc1ccnc2c(C(F)(F)F)cccc12 (stereo not given) | inactive |  |
| O=C(O)Cc1ccc(OCCNC[C@H](O)c2ccccc2)cc1 | inactive |  |
| Cc1c(N)cccc1C(F)(F)F | inactive |  |
| CCN(CC)CC(=O)OCC(=O)[C@@]1(O)CC[C@H]2[C@@H]3CCC4=CC(=O)CC[C@]4(C)[C@H]3[C@@H](O)C[C@@]21C | inactive |  |
| Cc1ccc(C(=O)Oc2ccc(C(O)CNC(C)(C)C)cc2OC(=O)c2ccc(C)cc2)cc1 (stereo not given) | inactive |  |
| N#Cc1cc(NC(=O)C(=O)O)c(Cl)c(NC(=O)C(=O)O)c1 | inactive |  |
| O=C1Nc2ccccc2C1(c1ccc(O)cc1)c1ccc(O)cc1 | inactive |  |
| C[C@H]1C[C@@H]2[C@H]([C@@H](O)C[C@@]3(C)[C@H]2CC[C@]3(O)C(=O)CO)[C@@]2(C)C=CC(=O)C=C12 | inactive |  |
| OC1(c2ccccc2)CCNCC1 | inactive |  |
| CCCCCCCCCCCC[N+](C)(C)Cc1ccccc1 | inactive |  |
| CO[C@@H]1[C@@H](O[C@@H]2O[C@H](C)[C@@H](O[C@H]3C[C@@](C)(O)[C@@H](O)[C@H](C)O3)[C@H](N(C)C)[C@H]2O)[C@@H](CC=O)C[C@@H](C)[C@@H](O[C@@H]2CC[C@H](N(C)C)[C@@H](C)O2)/C=C/C=C/C[C@@H](C)OC(=O)C[C@H]1OC(C)=O | inactive |  |
| CC(=O)[C@@]1(O)CC[C@H]2[C@@H]3C[C@H](C)C4=CC(=O)CC[C@]4(C)[C@H]3CC[C@@]21C | inactive |  |

From PubChem BioAssay (NCATS)
